# Most compounds without a hit are left out; they make up all but 2.4% or so of the library.
# SmPrx2 inh: Schistosoma Mansoni Peroxiredoxins (Prx2); Schistosoma mansoni peroxiredoxin 2 (Prx2); S. mansoni Prx2 activity coupled to TGR/GSH (TGR is thioredoxin glutathione reductase), NADPH fluorescence loss, qHTS; Potency, µM; 65,000 compounds, 0.07% hits
#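 Prx2 inhibition was measured as reduced NADPH consumption when electrons flowed from NADPH through TGR and glutathione to Prx2 and H2O2. Plates were read kinetically over 8 min; enzyme reagents were held at 4 deg C during dispensing.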
# AmpC inh no det: Promiscuous and Specific Inhibitors of AmpC Beta-Lactamase (assay without detergent); P00811; AmpC nitrocefin hydrolysis, absorbance 480 nm, no detergent; Potency, µM (highest dose often 28.7 µM), for the others: at the highest dose activity change, negative = inhibition; 71,000 compounds, 1.8% hits; further: % of control where 0% means no effect
# Target sequence (P00811 whole entry, looked up): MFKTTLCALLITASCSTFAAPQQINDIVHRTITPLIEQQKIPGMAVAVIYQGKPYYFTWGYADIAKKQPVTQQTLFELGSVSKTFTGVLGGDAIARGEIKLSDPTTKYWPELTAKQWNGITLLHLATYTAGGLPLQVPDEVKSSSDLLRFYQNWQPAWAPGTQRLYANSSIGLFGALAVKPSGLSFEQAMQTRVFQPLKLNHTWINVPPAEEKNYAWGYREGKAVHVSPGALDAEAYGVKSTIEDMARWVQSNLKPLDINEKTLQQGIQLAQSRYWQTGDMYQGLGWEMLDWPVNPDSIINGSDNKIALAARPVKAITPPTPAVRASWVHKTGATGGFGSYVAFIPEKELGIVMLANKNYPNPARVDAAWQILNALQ
#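 Enzyme, pH 7.0 phosphate. Compound titrations were pre-incubated with AmpC for 15 min at room temperature before nitrocefin (stock 800 uM) addition; product formation was recorded at 480 nm every 20 s for 4 min.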
# AmpC det inh: Promiscuous and Specific Inhibitors of AmpC Beta-Lactamase (assay with detergent) | P00811 | purified AmpC, nitrocefin hydrolysis with detergent | Potency, µM (titrated, usually from 28.7 µM), inactives show top-dose activity change, negative = inhibition | 71,000 compounds, 0.09% hits | AID 584, 2007; active means well fitted curve in the direction sought with a large enough effect; inconclusive means small, poorly fitted or top-dose-only effect; further: on the % scale 0 is the no-effect control and ±100 the full control effect
#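 E. coli AmpC (5.3 nM) in 20 mM phosphate pH 7.0 with 0.01% Triton X-100, preincubated 15 min RT with compound; nitrocefin (2 uL of 800 uM stock) hydrolysis followed by 480 nm absorbance every 20 s over 4 min.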
# LT uptake inh: qHTS Assay for Anthrax Lethal Toxin Internalization; Cells, anthrax lethal toxin internalization, FRET ratio (460/530); Potency, µM (series often up to 40 µM), for inactives: at the highest dose activity change, negative = inhibition, usual class: inhibitors; 70,000 compounds, 0.67% hits; AID 912, 2007; further: on the % scale 0 is the no-effect control and ±100 the full control effect; nearly all actives have a fitted effect of over 50% in size
# Numbers without * were called inactive; ? = inconclusive; nt = no result shown; [ ] = remark or other dose. Unless noted, the call rests on the fitted dose curve. Potency means the concentration at half of the fitted maximal effect.
SMILES,SmPrx2 inh,AmpC inh no det,AmpC det inh,LT uptake inh
Oc1ccc(CN2CCN(Cc3ccccc3)CC2)c2cccnc12,>57,8%,2%,?
COc1ncc2nc(-c3cc(F)cc(F)c3)c(=O)n(-c3ccccc3)c2n1,>57,14%,-1%,?
Cc1ccc(-c2nnn(CC(=O)Nc3ccc(S(=O)(=O)N4CCC(C)CC4)cc3)n2)cc1,>57,13µM*,6%,-25%
CCOC(=O)c1ccc(NC(=O)C2CCN(S(=O)(=O)CC)CC2)cc1,>57,25%,-5%,9%
O=C(O)[C@@H]1CCCN[C@H]1C(=O)O,>57,-1%,-2%,-2%
COc1ccccc1CN(Cc1cc2c(C)ccc(C)c2[nH]c1=O)Cc1nnnn1Cc1ccco1,>57,58%,-3%,16µM*
CN(C)c1ccc(/C=C2/C(=O)Nc3ccccc32)cc1,>57,19%,0%,13µM*
Cc1ccc(-c2csc(NC(=O)c3ccno3)n2)cc1,>57,7.9µM*,-3%,13%
O=C1C2=C(Nc3ccccc3SC2c2ccco2)c2ccccc21 (configuration not stated),nt,0.4µM*,7%,?
C[C@@H](C[C@H](N)C(=O)O)C(=O)O,>57,-4%[5.75 µM],-2%[5.75 µM],12%[8 µM]
Cc1ccc2nc(-c3ccc(N)cc3)sc2c1S(=O)(=O)O,nt,5%,4%,?
Cn1nc(-c2ccc(Cl)cc2)c2cc(C(=O)NCC3CCCO3)sc21 (configuration not stated),>57,150%,8%,?
